We go through 24 compounds from PubChem BioAssay (NCATS).

Test [1] in a line: qHTS to identify inhibitors of the type 1 interferon - major histocompatibility complex class I in skeletal muscle: primary screen against the NCATS Mechanism Interrogation Plate v5.0 (MIPE) Libary (AID 1347411). Also: nearly all actives have a fitted effect of over 65% in size. Also: potency is read from the fitted curve at half-maximal effect. As to conditions: iHSKM cells + IFN-b, HiBiT-tagged MHC-I luminescence, 24 h; series mostly up to 45.8 µM. The method, boiled down:
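Luminescence from CRISPR HiBit-tagged endogenous HLA-B in human myoblasts reported MHC class I level after 24 h of IFN-beta (4 ng/ml) plus compound. Compounds ran as 11-point 1:3 series, top 46 uM final.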
On the technique in general: Quantitative high-throughput screening tests each substance at several concentrations.

Test [2] concerns the target Calcium and integrin-binding protein 1 (Homo sapiens) (UniProt Q99828). As to the kind of experiment: Primary qHTS for Identification of Calcium Integrin Binding Protein 1 (CIB1) Competitor (AID 1508620).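 Also: GST tagged CIB1 binding a fluorescein labelled alphaIIb integrin peptide tracer; top concentration of the series differs between compounds.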 The conditions noted are these: CIB1-GST / FITC-alphaIIb peptide fluorescence polarization; series mostly up to 57.7 µM. The method, boiled down:
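Fluorescence polarization competition: CIB1-GST (1 uM final) preincubated with compound 15 min at room temperature, then FITC-labeled alphaIIb peptide (100 nM final) added for another 15 min. Polarization read at Ex 480/Em 540.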

Test [3] is described as follows: Primary qHTS for small molecule stabilizers of the endoplasmic reticulum resident proteome: Secreted ER Calcium Modulated Protein (SERCaMP) assay (AID 1508630). Also: potency is read from the fitted curve at half-maximal effect. The conditions noted are these: SH-SY5Y GLuc-SERCaMP (Gaussia luciferase released on ER calcium loss) secretion, thapsigargin, luminescence; series mostly up to 38.4 µM. The method, boiled down: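 The SH-SY5Y reporter protocol was run at 3 concentrations up to 38.3 uM (primary) or 11 concentrations (follow-up): 16 h compound, 100 nM thapsigargin for 4 h, then extracellular luciferase luminescence.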

In test [4] the target is Cytochrome P450 2D6 (Homo sapiens) (UniProt P10635). As to the kind of experiment: Cytochrome P450 family 2 subfamily D member 6 (CYP2D6) small molecule antagonists: luciferase biochemical (cell-free) qHTS assay (AID 1645840; active = well fitted curve in the direction sought with a large enough effect in the repeat runs; an effect the other way counts as inactive or inconclusive; also: nearly all actives have a fitted effect of over 55% in size; also: potency is read from the fitted curve at half-maximal effect). As to conditions: P450-Glo CYP2D6 enzyme, luciferin luminescence, 1 h; series mostly up to 57.4 µM. In short, it runs like this:
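P450-Glo CYP2D6 system: proluciferin substrate converted by enzyme to luciferin, read by luminescence proportional to activity. Enzyme-substrate mix with compound 10 min at room temperature, then NADPH regeneration 1 h before detection reagent.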

Test [5] has as its target Cytochrome P450 2C9 (Homo sapiens) (UniProt P11712). Put plainly: Cytochrome P450 family 2 subfamily C member 9 (CYP2C9) small molecule antagonists: luciferase biochemical (cell-free) qHTS assay (AID 1645842; active = well fitted curve in the direction sought with a large enough effect in the repeat runs; an effect the other way counts as inactive or inconclusive; also: nearly all actives have a fitted effect of over 55% in size; also: potency is read from the fitted curve at half-maximal effect). As to conditions: P450-Glo CYP2C9 enzyme assay, luciferin luminescence; series mostly up to 57.4 µM. The method, boiled down: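 P450-Glo CYP2C9 system: proluciferin substrate with enzyme in mix containing 0.4% BSA, 10 min at room temperature, then NADPH regeneration solution added and incubated 1 h at 37C. Detection reagent stopped reaction; luminescence read after 20 min as RLU.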

The nature of test [6]: Primary qHTS for inhibitors of nuclear receptor binding SET domain protein 2 (NSD2) in an isogenic RCH-ACV NSD2 p.E1099K mutant (9B) (AID 1645876). Also: nearly all actives have a fitted effect of over 70% in size. Also: potency is read from the fitted curve at half-maximal effect. As to conditions: RCH-ACV (leukaemia line) NSD2 E1099K (9B) viability, CellTiter-Glo, 72 h; series mostly up to 44.9 µM.
Test [7] addresses Protein phosphatase 1D (Homo sapiens) (UniProt O15297). As to the kind of experiment: RapidFire Mass Spectrometry qHTS Assay for Modulators of WT P53-Induced Phosphatase 1 (WIP1) (AID 1347424).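 Also: amount of dephosphorylated VEPPL-S-QETFS peptide product formed by WIP1.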 As to conditions: WIP1 dephosphorylation of phosphopeptide, RapidFire MS; series mostly up to 63 µM. The method, boiled down: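 Mass-spectrometric measurement of dephosphorylated peptide after a 5 min room-temperature reaction of 10 nM WIP1 with 2 uM phosphopeptide, following 1 h compound preincubation in 30 mM MgCl2 buffer.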

The target is the same in test [8]. As to the kind of experiment: Rhodamine-PBP qHTS Assay for Modulators of WT P53-Induced Phosphatase 1 (WIP1) (AID 1347425). The conditions noted are these: recombinant WIP1, Rhodamine-PBP phosphate fluorescence, real-time; series mostly up to 57.5 µM. The method, boiled down: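 WIP1 (5 nM final) was preincubated with compound for 1 hour at room temperature. It then dephosphorylated 10 uM VEPPL-pS-QETFS peptide in Tris-HCl pH 7.5 with 30 mM MgCl2. Released Pi was detected by 10 uM Rh-PBP fluorescence (ex 525/em 598 nm) read at 1-min intervals for 11 min, as delta f1 - f0.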

The nature of test [9]: Primary qHTS for inhibitors of La Crosse Virus (LACV) - induced cell death in SH-SY5Y cells (AID 1508616).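 Also: top concentration of the series differs between compounds; higher means more rescue of cells from virus-induced death.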 The conditions noted are these: SH-SY5Y LACV cytopathicity rescue, ATP luminescence, 6 d; series mostly up to 4.29 µM. In short, it runs like this: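 Rescue of virus-induced death was read as ATPLite luminescence after 6 days at 37C, scaled between DMSO wells with LACV and without virus. Cells were SH-SY5Y, 6000/well, infected at 0.01 MOI after compound addition.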

Test [10] has as its target Cytochrome P450 3A4 (Homo sapiens) (UniProt P08684). As to the kind of experiment: Cytochrome P450 family 3 subfamily A member 4 (CYP3A4) small molecule antagonists: luciferase qHTS assay (AID 1645841; active = well fitted curve in the direction sought with a large enough effect in the repeat runs; an effect the other way counts as inactive or inconclusive; also: nearly all actives have a fitted effect of over 45% in size). As to conditions: P450-Glo CYP3A4 enzyme assay, luciferin luminescence; series mostly up to 57.4 µM. The method, boiled down: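 P450-Glo CYP3A4 enzyme with proluciferin substrate was preincubated with DMSO-dissolved compounds for 10 min at room temperature. NADPH regeneration solution started a 1 h reaction. Detection reagent stopped it, and luminescence was read after 20 min.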

SMILES strings stand for the structures. Values joined by “and” are separate entries in the source; they are usually repeats but may differ in a detail not shown here. Equal values may be shown once. Results filed as inconclusive are left out. Values without a mark were called inactive. Active and inactive are the calls of the source. Unless noted, calls follow the shape of the dose curve; as a rule, active = well fitted curve in the direction sought with a large enough effect; inconclusive = small, poorly fitted or top-dose-only effect, or another doubt; inactive = no such curve, though single readings can be large; an effect the other way counts as inactive or inconclusive.

Cytochrome P450 2D6 (Homo sapiens), sequence (P10635 whole entry, looked up): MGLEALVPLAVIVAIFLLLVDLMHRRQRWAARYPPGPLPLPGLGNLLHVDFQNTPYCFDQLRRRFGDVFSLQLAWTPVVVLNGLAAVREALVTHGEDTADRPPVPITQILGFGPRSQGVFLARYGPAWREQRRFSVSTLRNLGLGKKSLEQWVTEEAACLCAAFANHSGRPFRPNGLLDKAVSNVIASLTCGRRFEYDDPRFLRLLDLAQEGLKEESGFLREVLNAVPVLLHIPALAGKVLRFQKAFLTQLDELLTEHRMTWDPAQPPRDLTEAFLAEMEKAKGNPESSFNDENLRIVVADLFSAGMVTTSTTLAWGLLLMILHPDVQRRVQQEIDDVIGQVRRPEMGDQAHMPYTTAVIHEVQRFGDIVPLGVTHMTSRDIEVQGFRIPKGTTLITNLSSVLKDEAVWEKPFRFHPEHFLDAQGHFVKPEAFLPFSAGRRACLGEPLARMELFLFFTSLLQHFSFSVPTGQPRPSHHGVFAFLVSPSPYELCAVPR
Cytochrome P450 2C9 (Homo sapiens), sequence (P11712 whole entry, looked up): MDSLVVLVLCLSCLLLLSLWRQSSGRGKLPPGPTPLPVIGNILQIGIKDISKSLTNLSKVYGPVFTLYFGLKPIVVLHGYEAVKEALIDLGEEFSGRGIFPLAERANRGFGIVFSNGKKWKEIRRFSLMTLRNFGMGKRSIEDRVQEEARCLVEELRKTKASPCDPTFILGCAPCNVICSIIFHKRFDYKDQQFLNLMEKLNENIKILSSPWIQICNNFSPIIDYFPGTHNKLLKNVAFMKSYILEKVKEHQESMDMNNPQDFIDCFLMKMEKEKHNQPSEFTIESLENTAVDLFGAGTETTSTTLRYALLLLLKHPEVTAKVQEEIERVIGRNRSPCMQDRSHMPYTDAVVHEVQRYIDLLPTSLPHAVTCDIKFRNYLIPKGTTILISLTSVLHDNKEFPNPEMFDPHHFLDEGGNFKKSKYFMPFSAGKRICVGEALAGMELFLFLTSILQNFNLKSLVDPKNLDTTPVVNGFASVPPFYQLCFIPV
Calcium and integrin-binding protein 1 (Homo sapiens), sequence (Q99828 whole entry, looked up): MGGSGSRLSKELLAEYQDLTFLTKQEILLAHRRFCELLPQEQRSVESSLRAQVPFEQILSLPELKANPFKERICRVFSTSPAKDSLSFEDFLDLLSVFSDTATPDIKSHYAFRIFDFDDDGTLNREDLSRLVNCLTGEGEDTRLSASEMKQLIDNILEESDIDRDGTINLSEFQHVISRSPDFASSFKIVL
Protein phosphatase 1D (Homo sapiens), sequence (O15297 whole entry, looked up): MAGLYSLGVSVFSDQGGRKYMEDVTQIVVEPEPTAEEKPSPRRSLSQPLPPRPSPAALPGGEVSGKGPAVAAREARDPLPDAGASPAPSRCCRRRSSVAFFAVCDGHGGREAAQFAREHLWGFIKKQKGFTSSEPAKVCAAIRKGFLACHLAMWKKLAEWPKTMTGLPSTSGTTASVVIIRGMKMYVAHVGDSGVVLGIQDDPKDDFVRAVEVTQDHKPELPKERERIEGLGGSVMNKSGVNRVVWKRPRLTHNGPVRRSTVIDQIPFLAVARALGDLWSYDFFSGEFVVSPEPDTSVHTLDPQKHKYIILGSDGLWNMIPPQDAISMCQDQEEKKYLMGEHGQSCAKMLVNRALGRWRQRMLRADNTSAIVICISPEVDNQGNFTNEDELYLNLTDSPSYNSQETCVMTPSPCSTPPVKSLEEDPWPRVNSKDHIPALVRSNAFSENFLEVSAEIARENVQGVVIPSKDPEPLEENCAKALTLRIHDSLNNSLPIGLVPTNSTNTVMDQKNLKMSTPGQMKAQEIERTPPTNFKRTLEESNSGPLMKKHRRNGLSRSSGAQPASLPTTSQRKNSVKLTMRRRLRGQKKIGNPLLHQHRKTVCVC
Cytochrome P450 3A4 (Homo sapiens), sequence (P08684 whole entry, looked up): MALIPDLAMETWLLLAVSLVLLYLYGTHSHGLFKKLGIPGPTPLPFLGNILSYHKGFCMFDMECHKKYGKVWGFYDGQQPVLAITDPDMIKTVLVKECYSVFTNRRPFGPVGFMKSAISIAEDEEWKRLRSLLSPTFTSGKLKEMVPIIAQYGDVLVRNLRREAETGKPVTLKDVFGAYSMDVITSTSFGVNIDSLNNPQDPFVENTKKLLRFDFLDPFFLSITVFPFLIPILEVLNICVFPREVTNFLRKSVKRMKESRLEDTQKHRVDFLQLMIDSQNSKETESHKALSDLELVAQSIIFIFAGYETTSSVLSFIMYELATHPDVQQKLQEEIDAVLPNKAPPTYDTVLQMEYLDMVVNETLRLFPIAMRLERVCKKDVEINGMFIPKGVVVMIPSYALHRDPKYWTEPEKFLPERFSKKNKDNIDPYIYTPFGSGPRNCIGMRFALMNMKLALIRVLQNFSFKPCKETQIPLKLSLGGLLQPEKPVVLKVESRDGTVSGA

Take `COc1ccc(CCC(=O)Nc2nc3ccc(Cl)cc3s2)cc1OC`: the Potency entry in test [1], in test [2], in test [3], in test [4] and in test [6] was “inactive” each time. The Potency in test [5] was 6.01 µM (active).
As to `COc1cc(Nc2nc3ccccc3nc2NS(=O)(=O)c2ccc(NC(=O)c3ccc(C)c(OC)c3)cc2)cc(OC)c1`, the Potency result in test [1], in test [2], in test [4] and in test [6] was “inactive” each time. In addition, the Potency is 8.41 µM (active) in [3] and 7.56 µM (active) in test [5].
In the case of `Nc1ccn([C@@H]2O[C@H](CO)[C@@H](O)[C@H]2O)c(=O)n1`, the Potency entry in test [1], in [2] and in test [3] was “inactive” throughout.
As to `CC1=C(CC(=O)O)c2cc(F)ccc2C1=Cc1ccc(S(C)=O)cc1` (centres undefined), the Potency entry in [1] is “inactive”.
Take `Cn1c(=O)c(Oc2ccc(F)cc2F)cc2cnc(NC3CCOCC3)nc21`: the Potency entry in test [1], in test [2] and in [3] was “inactive” throughout.
As for `O=C(Nc1ccc(OC(F)(F)F)cc1)c1sccc1NCc1ccnc2ccccc12`, the Potency result in test [1], in test [2] and in test [3] was “inactive” throughout. Moreover, the Potency in test [4] is 16.9 µM (active); in [5] it was 7.56 µM (active); in test [6], 16.6 µM (active) and 14.6 µM (active).
For `Cc1ccc2c(c1)C(=O)[C@]1(O)CCN(c3ccccc3)C1=N2`, the Potency entry in [1], in test [2] and in [3] was “inactive” each time.
With `CNC(=O)c1c(-c2ccc(F)cc2)oc2cc(N(CCO)S(C)(=O)=O)c(C3CC3)cc12`, the Potency result in [1], in test [2], in test [3], in test [4] and in test [6] was “inactive” throughout. Besides, the Potency in [5] was 10.7 µM (active).
As to `COc1ccc(-c2nc3ccc(C4=NNC(=O)CC4C)cc3[nH]2)cc1` (centres undefined), the Potency result in test [1], in [7], in [2] and in [4] was “inactive” in each case. The result in [8] and in [9] was inactive. For the same compound, the Potency in test [6] is 9.44 µM (active) and 14.8 µM (active).
For `Cc1cn([C@@H]2C[C@@H](O)[C@H](CO)O2)c(=O)[nH]c1=O`, the Potency result in test [1], in test [2], in test [3], in [4], in test [5] and in [6] was “inactive” in each case.
With `Cc1ccccc1-n1c(Cn2nc(-c3cccc(O)c3)c3c(N)ncnc32)nc2cccc(C)c2c1=O`, the Potency is 20.8 µM (active) in test [1], 2.13 µM (active) in test [5] and 186 nM (active) in test [6]. The Potency result in [2], in [3] and in test [4] was “inactive” each time.
Take `CC[C@H](C)C(=O)O[C@H]1C[C@H](O)C=C2C=C[C@H](C)[C@H](CC[C@@H](O)C[C@@H](O)CC(=O)O)[C@H]21`: the Potency entry in test [1], in test [2], in test [3], in test [4], in test [5] and in [6] was “inactive” each time. Also, in test [10], the call was inactive.
For the compound `COc1cc2ncn(-c3cc(OCc4ccccc4S(C)(=O)=O)c(C#N)s3)c2cc1OC`, the Potency result in test [1], in [2], in test [3] and in test [6] was “inactive” each time.
Regarding `CN[C@@H]1CN(c2ccc3c(=O)c(C(=O)O)cn(-c4nccs4)c3n2)C[C@@H]1OC`, the Potency in test [1] was 5.09 µM (active); in test [6], 102 nM (active). Besides, the Potency result in test [2] and in [3] was “inactive” each time.
Take `CCC(C)SSc1ncc[nH]1` (centres undefined): the Potency result in test [1], in [2] and in test [3] was “inactive” throughout. Also, in test [6], the Potency is 9340 nM (active).
With `O=C(O)Cc1cccc(OCCCN(Cc2cccc(C(F)(F)F)c2Cl)CC(c2ccccc2)c2ccccc2)c1`, the Potency entry in [1], in [2], in [3] and in test [6] was “inactive” in each case.
For `O=C(O)CCC=CCC[C@@H]1[C@H](N2CCCCC2)[C@@H](O)C[C@@H]1OCc1ccc(-c2ccccc2)cc1`, the Potency result in test [1], in test [2], in test [3] and in test [6] was “inactive” throughout.
As to `O=C(CO)N1CCC(c2[nH]nc(-c3ccc(Cl)cc3)c2-c2ccncn2)CC1`, the Potency entry in test [1], in test [2], in [3] and in [6] was “inactive” throughout. The Potency in [5] was 6.74 µM (active).
Consider `Cc1ccc2c(=O)c3cccc(CC(=O)O)c3oc2c1C`, for which the Potency result in [1], in [2], in [3] and in [6] was “inactive” in each case.
For `Cc1c(C(=O)Nc2ccc(N3C[C@@H](C)O[C@@H](C)C3)nc2)cccc1-c1ccc(OC(F)(F)F)cc1`, the Potency result in test [1], in [2], in test [3] and in [6] was “inactive” throughout.
As to `COC1CCC(C(=O)c2ccc3nc4c(cc3c2)CCCO4)CC1` (centres undefined), the Potency entry in [1], in test [2], in test [3] and in test [6] was “inactive” in each case.
For `COc1ccc(-c2oc3c(CC=C(C)C)c(O)cc(O)c3c(=O)c2O)cc1`, the Potency result in test [1], in test [2], in test [3] and in test [6] was “inactive” throughout.
As to `Cc1ccc(S(=O)(=O)OCC(=O)Nc2ccc(C(=O)O)c(O)c2)cc1`, the Potency entry in test [1], in test [2], in test [3] and in [6] was “inactive” each time.
As for `NC(=O)c1ccc(N(C(N)=O)c2c(F)cccc2F)nc1-c1ccc(F)cc1F`, the Potency result in test [1], in test [2], in test [3] and in test [6] was “inactive” in each case.
